# Source: PubChem BioAssay (Tox21)
# Unmarked numbers belong to inactive results. Inconclusive results are not listed. Entries that show only a call come without a potency. The source made the active and inactive calls. Unless noted, calls follow the shape of the dose curve; as a rule, active = well fitted curve in the direction sought with a large enough effect in the repeat runs; inconclusive = weak or mixed curves; inactive = no such curve, though single readings can be large; an effect the other way counts as inactive or inconclusive.
# Key:
# [1] = qHTS assay to identify small molecule antagonists of the estrogen related receptor signaling pathway with the pleiotropic PPARgamma coactivator (PGC) from Tox21 10K library - cell viability counter screen (AID 1224840; active = well fitted cell-killing curve with a large enough effect in the repeat runs, not every such curve was filed as active; also: nearly all actives have a fitted effect of over 40% in size)
# In short: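 PGC/ERR cells, 2,000/well; 6 h pre-incubation 37 C/5% CO2; cpd in DMSO via pin tool; 17.5 h 37 C; CellTiter-Fluor, 30 min; fluorescence.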
# [2] = qHTS assay to identify small molecule agonists of the hypoxia (HIF-1) signaling pathway - cell viability counter screen (AID 1224844; calls by dose curve; also: nearly all actives have a fitted effect of over 50% in size; also: potency is read from the fitted curve at half-maximal effect)
# In short: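 ME-180 HRE-bla cells, 2,000/well, 0.5% dialyzed FBS; 5 hr settle, 17 hr compound at 37C/5% CO2; CCF4-AM reporter read first, then CellTiter-Glo luminescence after 30 min RT.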
# [3] = qHTS assay to identify small molecule agonists of H2AX (AID 1224845; active = well fitted activation curve with a large enough effect in the signal ratio in the repeat runs, not every such curve was filed as active; the % refers to the signal ratio)
# In short: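 Wild-type CHO-K1 cells plated overnight, then exposed 3 hr at 37C to compounds at 15 concentrations (0.76% DMSO). Lysed, then HTRF anti-pH2AX(S139)-cryptate/anti-H2AX-d2 detection after 24 hr at room temperature; emissions 665 and 620 nm.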
# [4] = qHTS assay to identify small molecule agonists of H2AX - cell viability counter screen (AID 1224847; calls by dose curve; also: nearly all actives have a fitted effect of over 30% in size; also: potency is read from the fitted curve at half-maximal effect; as to activity change, negative = cytotoxicity: top concentration of the series differs between compounds)
# In short: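 Compounds tested at 15 concentrations were incubated 3 hr at 37C with wild-type CHO-K1 cells; cellular ATP-based luminescence (CellTiter-Glo) indicated viability.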
# [5] = qHTS RealTime-Glo MT Cell Viability Assay in HepG2 cells - 24 hour (AID 1224867); also: nearly all actives have a fitted effect of over 50% in size
# In short: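 HepG2 cells (600/well) were dispensed with RealTime-Glo reagents, incubated 5 h at 37 °C, then treated with compounds in DMSO for up to 40 h. Nonlytic NanoLuc luminescence reflecting viable cells was read at each stated time point.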
# [6] = qHTS RealTime-Glo MT Cell Viability Assay in HEK293 cells - 32 hour (AID 1224868); also: nearly all actives have a fitted effect of over 50% in size; also: potency is read from the fitted curve at half-maximal effect; as to activity change, negative = cytotoxic: top concentration of the series differs between compounds
# In short: (§1)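 HEK293 cells seeded with NanoLuc/prosubstrate reagent, rested 5 h at 37 C, then dosed and kept at 37 C up to 40 h. Nonlytic real-time luminescence from viable cells read at 0, 8, 16, 24, 32 and 40 h.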
# [7] = A CellTox Green Cytotoxicity Assay to monitor cytotoxicity in HEK293 cells - 0 hour (AID 1224869); also: nearly all actives have a fitted effect of over 50% in size
# In short: (§2)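 Nonlytic real-time cytotoxicity: HEK293 + CellTox Green reagent plated, 5 h preincubation, pintool compound addition (23 nL in DMSO), 37 C for 40 h, fluorescence measured at successive time points.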
# [8] = qHTS RealTime-Glo MT Cell Viability Assay in HepG2 cells - 40 hour (AID 1224870); also: nearly all actives have a fitted effect of over 50% in size; also: potency is read from the fitted curve at half-maximal effect
# In short: (§3)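 HepG2 cells mixed with RealTime-Glo MT reagents (NanoLuc plus cell-permeant prosubstrate) were seeded at 600 cells/well, incubated 5 h at 37 C/5% CO2, then pinned with compounds in DMSO; nonlytic luminescence tracked viability during 40 h treatment.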
# [9] = A CellTox Green Cytotoxicity Assay to monitor cytotoxicity in HEK293 cells - 40 hour (AID 1224871); also: nearly all actives have a fitted effect of over 45% in size
# In short: as §2
# [10] = qHTS RealTime-Glo MT Cell Viability Assay in HEK293 cells - 16 hour (AID 1224872); also: nearly all actives have a fitted effect of over 50% in size; also: potency is read from the fitted curve at half-maximal effect; as to activity change, negative = cytotoxicity: top concentration of the series differs between compounds
# In short: as §1
# [11] = qHTS RealTime-Glo MT Cell Viability Assay in HepG2 cells - 8 hour (AID 1224873); also: nearly all actives have a fitted effect of over 55% in size; also: potency is read from the fitted curve at half-maximal effect
# In short: as §3
# [12] = qHTS RealTime-Glo MT Cell Viability Assay in HEK293 cells - 40 hour (AID 1224874); conditions: RealTime-Glo luminescence; max response: stronger effect = lower value; also: nearly all actives have a fitted effect of over 50% in size; also: potency is read from the fitted curve at half-maximal effect
# In short: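 Cells were seeded together with NanoLuc luciferase and a prosubstrate that viable cells reduce to a luciferase substrate. After a 5 h incubation at 37 C/5% CO2, compounds were added and luminescence was measured repeatedly during 40 h of treatment.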
# [13] = target: Thyrotropin receptor (Homo sapiens) (UniProt P16473); assay: qHTS assay to identify small molecule agonists of the thyroid stimulating hormone receptor (TSHR) signaling pathway (AID 1224843; calls by dose curve; also: nearly all actives have a fitted effect of over 45% in size)
# Chain of Thyrotropin receptor (Homo sapiens) (P16473 whole entry, looked up): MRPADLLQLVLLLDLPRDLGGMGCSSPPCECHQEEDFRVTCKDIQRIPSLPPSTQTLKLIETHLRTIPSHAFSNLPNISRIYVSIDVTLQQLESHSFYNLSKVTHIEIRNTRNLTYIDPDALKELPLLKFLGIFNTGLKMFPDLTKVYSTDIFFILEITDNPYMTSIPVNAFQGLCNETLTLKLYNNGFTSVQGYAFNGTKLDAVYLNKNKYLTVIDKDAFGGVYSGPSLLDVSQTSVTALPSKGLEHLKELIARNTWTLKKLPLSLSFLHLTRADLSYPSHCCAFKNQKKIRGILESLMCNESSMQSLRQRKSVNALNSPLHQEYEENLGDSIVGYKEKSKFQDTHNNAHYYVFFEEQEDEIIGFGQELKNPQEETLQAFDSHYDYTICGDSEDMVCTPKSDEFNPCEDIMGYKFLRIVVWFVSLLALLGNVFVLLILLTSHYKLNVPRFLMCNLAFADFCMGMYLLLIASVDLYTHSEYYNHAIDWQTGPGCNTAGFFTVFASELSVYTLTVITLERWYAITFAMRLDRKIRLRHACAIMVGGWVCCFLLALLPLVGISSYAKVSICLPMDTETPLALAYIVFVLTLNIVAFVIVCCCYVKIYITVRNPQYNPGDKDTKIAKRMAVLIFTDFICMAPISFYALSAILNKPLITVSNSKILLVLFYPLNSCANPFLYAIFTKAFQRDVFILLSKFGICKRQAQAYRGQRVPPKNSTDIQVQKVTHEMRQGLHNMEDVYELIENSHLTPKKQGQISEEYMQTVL
# In short: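 TSHR-expressing HEK293 cells (800 per well) were exposed to compounds for 30 min at room temperature. cAMP was then detected by HTRF competition with cAMP-d2 and anti-cAMP cryptate, read after 1 h at room temperature. Fifteen concentrations, triplicate.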
# [14] = qHTS assay to identify small molecule agonists of the hypoxia (HIF-1) signaling pathway (AID 1224846; active = well fitted activation curve with a large enough effect in the signal ratio in the repeat runs, not every such curve was filed as active; the % refers to the signal ratio)
# In short: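 Cell line: CellSensor HRE-bla ME-180; 2,000 cells/well; 0.5% dialyzed FBS; 5 h preincubation; DMSO compound pin transfer; 17 h, 37C, 5% CO2; CCF4-AM added; bla FRET signal scored for activation.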
# [15] = qHTS assay to identify small molecule agonists of the estrogen related receptor signaling pathway with the pleiotropic PPARgamma coactivator (PGC) from Tox21 10K library (AID 1224842); also: nearly all actives have a fitted effect of over 15% in size
# In short: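 PGC/ERR reporter cells (NTP line) were seeded 2,000 per well, rested 6 h at 37 C/5% CO2, then pin-dosed with compounds in DMSO for 18 h at 37 C; luciferase read by One-Glo luminescence after 30 min at room temperature.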
# [16] = qHTS assay to identify small molecule agonists of the estrogen related receptor (ERR) signaling pathway from Tox21 library (AID 1224849; calls by dose curve; also: nearly all actives have a fitted effect of over 15% in size); conditions: ERR reporter cell line, ONE-Glo luciferase, 18 h; at 92.4 µM (top of the series) unless noted
# In short: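 ERR cells, 6 h pre-incubation 37 C/5% CO2; cpd in DMSO pinned; 18 h 37 C; ONE-Glo added, 30 min RT; luminescence read. Agonist mode, qHTS.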
# [17] = qHTS assay to identify small molecule antagonists of the estrogen related receptor signaling pathway with the pleiotropic PPARgamma coactivator (PGC) from Tox21 10K library (AID 1224841; call rule not given here)
# In short: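 PGC/ERR cell line, 2,000 cells/well; 6 h pre-incubation 37 C/5% CO2; compounds (DMSO) pinned in; 18 h, 37 C; One-Glo, 30 min RT; luminescence.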
# [18] = qHTS assay to identify small molecule antagonists of the estrogen related receptor (ERR) signaling pathway from Tox21 library (AID 1224848); also: nearly all actives have a fitted effect of over 50% in size; also: potency is read from the fitted curve at half-maximal effect
# In short: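 Cells: ERR line, 2,000/well; 6 h preincubation 37 C/5% CO2. Cpd in DMSO via pin tool; 18 h, 37 C. ONE-Glo, 30 min RT, luminescence.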
smiles,measurement,setting,value
c1ccc(-c2nc3ccccc3[nH]2)cc1,Potency,[1],inactive
same,Potency,[2],inactive
same,Potency,[3],inactive
same,Potency,[4],89.8 µM (active)
same,Potency,[5],inactive
same,Potency,[6],34.7 µM (active)
same,Potency,[7],inactive
same,Potency,[8],inactive
same,Potency,[9],inactive
same,Potency,[10],21.9 µM (active)
same,Potency,[11],inactive
same,Potency,[12],21.9 µM (active)
CCCCCCCC/C=C\CCCCCCCC(=O)N(CCO)CCO,Potency,[1],inactive
same,Potency,[3],inactive
same,Potency,[4],113 µM (active)
same,Potency,[5],inactive
same,Potency,[6],43.5 µM (active)
same,Potency,[7],inactive
same,Potency,[8],inactive
same,Potency,[10],43.5 µM (active)
same,Potency,[11],inactive
same,Potency,[12],43.5 µM (active)
CCC(=O)OC/C=C(\C)CCC=C(C)C,Potency,[13],inactive
same,Potency,[2],inactive
same,Potency,[3],inactive
same,Potency,[14],inactive
same,Potency,[4],inactive
same,Potency,[5],inactive
same,Potency,[6],inactive
same,Potency,[7],inactive
same,Potency,[8],inactive
same,Potency,[10],inactive
same,Potency,[11],inactive
same,max response,[12],-0.115%
Cc1ccc(C=O)cc1,Potency,[13],inactive
same,Potency,[2],inactive
same,Potency,[3],inactive
same,Potency,[14],inactive
same,Potency,[4],inactive
same,Potency,[5],inactive
same,Potency,[6],inactive
same,Potency,[7],inactive
same,Potency,[8],inactive
same,Potency,[9],inactive
same,Potency,[10],inactive
same,max response,[12],7.49%
O=C(Nc1ccccc1)c1cc(Cl)ccc1O,Potency,[15],inactive
same,Potency,[13],inactive
same,Potency,[2],inactive
same,Potency,[3],inactive
same,Potency,[4],25.3 µM (active)
same,"activity change, positive = activation",[16],-16.2%
same,Potency,[8],49 µM (active)
same,Potency,[12],21.9 µM (active)
Nc1ccc(Cl)c([N+](=O)[O-])c1,Potency,[1],inactive
same,Potency,[2],inactive
same,Potency,[3],inactive
same,Potency,[4],inactive
same,Potency,[5],inactive
same,Potency,[6],inactive
same,Potency,[7],inactive
same,Potency,[8],inactive
same,Potency,[10],inactive
same,max response,[12],-19.2%
COc1cc([C@@H]2c3cc4c(cc3[C@@H](O[C@@H]3O[C@@H]5CO[C@@H](C)O[C@H]5[C@H](O)[C@H]3O)[C@H]3COC(=O)[C@H]23)OCO4)cc(OC)c1O,Potency,[17],inactive
same,Potency,[18],3.81 µM (active)
same,"activity change, positive = activation",[16],-61.8%
same,Potency,[6],0.861 µM (active)
same,Potency,[7],inactive
same,Potency,[8],inactive
same,Potency,[9],inactive
same,Potency,[11],inactive
same,Potency,[12],0.684 µM (active)
CC(=O)CC(N)=O,Potency,[1],inactive
same,Potency,[2],inactive
same,Potency,[14],inactive
same,Potency,[4],inactive
same,Potency,[5],inactive
same,Potency,[6],inactive
same,Potency,[8],inactive
same,Potency,[10],inactive
same,max response,[12],14.8%
CCSCC,Potency,[2],inactive
same,Potency,[14],inactive
same,Potency,[4],inactive
same,Potency,[6],inactive
same,Potency,[7],inactive
same,Potency,[8],inactive
same,Potency,[9],inactive
same,Potency,[10],inactive
same,max response,[12],8.26%
Nc1ccc2c(S(=O)(=O)O)cccc2c1S(=O)(=O)O,Potency,[17],inactive
same,Potency,[15],inactive
same,Potency,[13],inactive
same,Potency,[2],inactive
same,Potency,[14],inactive
same,Potency,[4],inactive
same,Potency,[18],inactive
same,"activity change, positive = activation",[16],-1.51% [at 42.5 µM]
same,Potency,[5],inactive
same,Potency,[6],inactive
same,Potency,[7],inactive
same,Potency,[8],inactive
same,Potency,[9],inactive
same,Potency,[10],inactive
same,Potency,[11],inactive
same,max response,[12],5.38%
O=C(CCCCCCCCc1cccnc1)N1CCC(C=C(c2ccccc2)c2ccccc2)CC1,Potency,[15],inactive
same,Potency,[2],13.8 µM (active)
same,Potency,[3],inactive
same,Potency,[4],50.5 µM (active)
same,Potency,[18],21.7 µM (active)
same,"activity change, positive = activation",[16],-69.2%
same,Potency,[6],21.9 µM (active)
same,Potency,[10],21.9 µM (active)
same,Potency,[11],49 µM (active)
same,Potency,[12],21.9 µM (active)
C=CC(=O)OCCOC1C2CCC1C1CC=CC12 (centres undefined),activation,[13],-1.28% [at 19 µM]
same,"activity change, negative = cytotoxicity",[2],4.59% [at 15.8 µM]
same,activation (H2AX phosphorylation),[3],-0.772% [at 31.6 µM]
same,"activity change, negative = cytotoxicity",[4],1.49% [at 31.6 µM]
same,"activity change, negative = cytotoxicity",[5],3.51% [at 15.8 µM]
same,"activity change, negative = cytotoxic",[6],0.499% [at 15.8 µM]
same,cytotoxicity,[7],-3.9% [at 15.8 µM]
same,"activity change, negative = cytotoxic",[8],5.7% [at 15.8 µM]
same,"activity change, negative = cytotoxicity",[10],-2.12% [at 15.8 µM]
same,"viability change, negative = cytotoxic",[11],0.124% [at 15.8 µM]
same,max response,[12],6.38%
CC(C)=NNC(N)=S,Potency,[1],inactive
same,Potency,[2],inactive
same,Potency,[14],inactive
same,Potency,[4],inactive
same,Potency,[5],inactive
same,Potency,[6],inactive
same,Potency,[7],inactive
same,Potency,[8],inactive
same,Potency,[10],inactive
same,Potency,[11],inactive
same,max response,[12],3.34%
O=C1CCC(=O)N1,Potency,[17],inactive
same,Potency,[15],inactive
same,Potency,[13],inactive
same,Potency,[2],inactive
same,Potency,[3],inactive
same,Potency,[14],inactive
same,Potency,[4],inactive
same,Potency,[18],inactive
same,"activity change, positive = activation",[16],0.296%
same,Potency,[5],inactive
same,Potency,[8],inactive
same,Potency,[9],inactive
same,Potency,[11],inactive
CC(C=O)c1ccccc1 (centres undefined),Potency,[1],inactive
same,Potency,[2],inactive
same,Potency,[3],inactive
same,Potency,[14],inactive
same,Potency,[4],inactive
same,Potency,[5],inactive
same,Potency,[7],inactive
same,Potency,[8],inactive
same,Potency,[10],inactive
same,max response,[12],-16.6%
CC1=CC[C@@H](C(C)(C)O)CC1,Potency,[1],inactive
same,Potency,[13],inactive
same,Potency,[2],inactive
same,Potency,[3],inactive
same,Potency,[4],inactive
same,Potency,[5],inactive
same,Potency,[6],inactive
same,Potency,[7],inactive
same,Potency,[9],inactive
same,Potency,[10],inactive
same,Potency,[11],inactive
same,max response,[12],4.47%
